# Laboratory results published in PubChem BioAssay (NCI).
# “And” between values parts separate entries of the source, which are not always exact repeats. Equal values may be shown once. This is part of a sample that, as a whole, favours compounds with a hit. Of some 79,000 tested, about 15% had one in any assay. A number with no mark means an inactive call. The source made the active and inactive calls. Rule as the data show it: active = growth inhibition above about 70%; inactive = the rest.
# Assays:
# [1] = NCI Yeast Anticancer Drug Screen. Data for the rad50 strain (AID 155);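 also: 0% = growth of vehicle-only cultures of the same strain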; conditions: S. cerevisiae rad50 strain growth inhibition, stronger effect = higher value
# How it was run: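 DNA repair mutant yeast, compound exposure, growth read-out; inhibition is taken relative to vehicle.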
# [2] = NCI Yeast Anticancer Drug Screen. Data for the mec2-1 strain (AID 157); conditions: S. cerevisiae mec2-1 strain, stronger effect = higher value
# How it was run: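 Readout is yeast growth inhibition, normalised to vehicle-treated controls, in the mec2-1 strain exposed to compound.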
# [3] = NCI Yeast Anticancer Drug Screen. Data for the sgs1 mgt1 strain (AID 161);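 also: 0% = growth of cultures given vehicle only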; conditions: S. cerevisiae sgs1 mgt1 strain, stronger effect = higher value
# How it was run: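 Percent growth inhibition was derived by comparing compound-exposed mutant yeast with vehicle-exposed cultures. The strain carries alterations in DNA damage repair.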
# [4] = NCI Yeast Anticancer Drug Screen. Data for the cln2 rad14 strain (AID 165);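 also: 0% = growth equal to vehicle treated cultures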; conditions: S. cerevisiae cln2 rad14 strain, stronger effect = higher value
# How it was run: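 Relative to vehicle controls, growth inhibition of compound-treated cln2 rad14 yeast was recorded.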
# [5] = NCI Yeast Anticancer Drug Screen. Data for the bub3 strain (AID 167); conditions: S. cerevisiae bub3 mutant strain, stronger effect = higher value
# How it was run: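 In this screen, a yeast mutant lacking normal mitotic checkpoint function is challenged with compound. Relative growth versus vehicle gives the inhibition value.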
# [6] = NCI Yeast Anticancer Drug Screen. Data for the mlh1 rad18 strain (AID 175); conditions: S. cerevisiae mlh1 rad18 strain growth inhibition, stronger effect = higher value
# How it was run: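 Test agents were incubated with a yeast strain of defined genotype (DNA damage repair defect). Inhibition of growth was derived by comparison with vehicle-exposed cultures.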
# [7] = at 5.0 µM (retest, dose inferred, filed as 0.5)
# [8] = at 50.0 µM (retest, dose inferred, filed as 5.0)
Compound,"growth inhibition [1, 7]","growth inhibition [1, 8]","growth inhibition [2, 7]","growth inhibition [2, 8]","growth inhibition [3, 7]","growth inhibition [3, 8]","growth inhibition [4, 7]","growth inhibition [4, 8]","growth inhibition [5, 7]","growth inhibition [5, 8]","growth inhibition [6, 7]","growth inhibition [6, 8]",growth inhibition ([1]; at 50.0 µM),growth inhibition ([2]; at 50.0 µM),growth inhibition ([3]; at 50.0 µM),growth inhibition ([4]; at 50.0 µM),growth inhibition ([5]; at 50.0 µM),growth inhibition ([6]; at 50.0 µM)
ClCC[N+]12CC[N+](CCCl)(CC1)C2,59%,97% (active),50%,98% (active),86% (active),99% (active),75% (active),98% (active),82% (active),98% (active),47%,97% (active),,,,,,
CC(=O)OC(C)(C)/C=C/C(=O)[C@](C)(O)[C@H]1[C@H](O)C[C@@]2(C)[C@@H]3CC=C4[C@@H](C[C@H](O)[C@H](O)C4(C)C)[C@]3(C)C(=O)C[C@]12C,15%,98% (active),52%,99% (active),13%,98% (active),43%,98% (active),65%,99% (active),55%,98% (active),92.1% (active),93.5% (active),93.3% (active),91.1% (active),91.5% (active),91.8% (active)
CCCCCCCCC(=O)[O][Hg][c]1ccccc1,99% (active),99% (active),100% (active),100% (active),100% (active),99% (active),99% (active),99% (active),99% (active),100% (active),99% (active),100% (active),99.5% (active),99.7% (active),99.7% (active),99.3% (active),99.1% (active),99.5% (active)
ClCCCCCl,13%,-2%,-4%,-2%,5%,-5%,5%,-6%,,,4%,-1%,32.2%,16.8%,-18.9%,41%,,26.6%
O=C(O)C1C2c3ccccc3C(c3ccccc32)C1Br (configuration not stated),-13%,3%,0%,9%,-7%,8%,3%,-1%,-20%,-29%,-11%,-8%,2.7%,3.8%,-1.2%,34.2%,-8.2%,14.1%
Clc1ccc(-c2cc(=[N+]3CC[N+](=c4cc(-c5ccc(Cl)cc5)ss4)CC3)ss2)cc1,8%,3%,,,2%,4%,5%,-9%,3%,-2%,7%,4%,98.3% (active),,98.9% (active),95.7% (active),98% (active),98.5% (active)
NNc1n[nH]c(=S)n1N,,,,,,,,,,,,,7.2% and 1.8% and 15.1%,-5.4% and 0.5% and -6.15%,9.8% and -4.35% and 4.1%,8.7% and 13% and 5.85%,9.3% and 17% and 0.45%,17.6% and -1.5% and -1.65%
CSCCl,3%,51%,3%,73% (active),4%,86% (active),,,0%,75% (active),-6%,95% (active),88.2% (active),94.5% (active),90% (active),,97.6% (active),95% (active)
O=[As]c1ccc([N+](=O)[O-])cc1 (configuration not stated),80% (active),100% (active),,,39%,99% (active),58%,98% (active),99% (active),100% (active),89% (active),99% (active),99.6% (active),,99.7% (active),98.9% (active),99.3% (active),99.5% (active)
c1ccc(C[As+](c2ccccc2)(c2ccccc2)c2ccccc2)cc1,24%,92% (active),,,1%,89% (active),1%,75% (active),4%,96% (active),11%,89% (active),97.3% (active),,98.8% (active),94.7% (active),93% (active),97.7% (active)
